According to the supplement of paper PMC11624193, “Coupling cellular drug-target engagement to downstream pharmacology with CeTEAM” (Nature Communications, 2024):
Structures can show the parent of a compound that is named as a salt.

Target: PARP1 L713F-nLuc biosensor (HCT116) (UniProt P09874)
Assay: PARP1 L713F-nLuc/akaLuc ratio relative to DMSO control (biosensor stabilization) (fold change); higher = more PARP1 biosensor stabilization (target engagement / stabilizer), active = hit call of the paper
Details: stock concentration (mM; final µM = stock mM x 1): 10; 24 h;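 active = log2 fold change beyond 2 SD from the library mean after excluding viability outliers; inactive = within 2 SD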

Sequence of PARP1 L713F-nLuc biosensor (HCT116) (P09874 whole entry L713F, looked up): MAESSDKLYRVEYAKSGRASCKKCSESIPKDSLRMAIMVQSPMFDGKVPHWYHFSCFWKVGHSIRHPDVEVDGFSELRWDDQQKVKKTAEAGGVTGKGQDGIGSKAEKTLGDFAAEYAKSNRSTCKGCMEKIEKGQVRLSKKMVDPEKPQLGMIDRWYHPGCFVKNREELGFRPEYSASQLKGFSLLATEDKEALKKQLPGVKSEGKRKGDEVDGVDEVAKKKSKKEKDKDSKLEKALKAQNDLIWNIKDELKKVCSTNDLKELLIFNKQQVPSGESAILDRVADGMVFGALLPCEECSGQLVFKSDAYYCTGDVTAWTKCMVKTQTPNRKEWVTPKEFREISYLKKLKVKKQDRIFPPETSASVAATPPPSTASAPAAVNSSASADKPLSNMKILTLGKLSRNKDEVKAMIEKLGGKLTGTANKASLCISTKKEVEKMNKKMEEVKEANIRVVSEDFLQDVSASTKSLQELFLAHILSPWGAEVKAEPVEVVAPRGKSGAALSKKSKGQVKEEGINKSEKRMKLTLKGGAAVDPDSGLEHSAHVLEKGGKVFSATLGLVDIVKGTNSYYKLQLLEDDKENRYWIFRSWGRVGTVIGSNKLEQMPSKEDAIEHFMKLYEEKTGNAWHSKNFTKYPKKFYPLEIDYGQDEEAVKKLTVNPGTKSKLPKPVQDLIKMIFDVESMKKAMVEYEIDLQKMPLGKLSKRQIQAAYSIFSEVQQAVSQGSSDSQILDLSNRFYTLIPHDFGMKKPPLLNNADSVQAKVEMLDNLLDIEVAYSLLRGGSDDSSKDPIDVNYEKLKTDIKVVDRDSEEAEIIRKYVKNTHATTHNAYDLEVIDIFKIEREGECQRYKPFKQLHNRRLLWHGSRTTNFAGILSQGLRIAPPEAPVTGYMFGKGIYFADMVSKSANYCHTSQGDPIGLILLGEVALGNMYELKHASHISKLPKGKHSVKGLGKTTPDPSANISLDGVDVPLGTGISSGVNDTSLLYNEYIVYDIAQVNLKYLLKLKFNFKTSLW

SMILES	PARP1 L713F-nLuc/akaLuc ratio
CNCc1ccc(-c2cc3cc(F)cc(C(N)=O)c3o2)cc1 [Mefuparib (hydrochloride)]	10.5 (active)
O=c1ccoc2cc(O)cc(O)c12 [5,7-Dihydroxychromone]	1.02 (inactive)
O=c1ncccn1[C@@H]1O[C@H](CO)[C@@H](O)[C@H]1O [Zebularine]	0.711 (inactive)
CCCCCCCCCCCCC/C=C/[C@@H](O)[C@@H](N)CO [D-erythro-Sphingosine]	1.21 (inactive)
O=C(Nc1nc2cccc(-c3ccc(CN4CCS(=O)(=O)CC4)cc3)n2n1)C1CC1 [Filgotinib]	0.941 (inactive)
C[C@H](NC(=O)/C(C#N)=C/c1cccc(Br)n1)c1ccccc1	0.804 (inactive)
O=S(=O)(c1cccc2cnccc12)N1CCNCC1	0.882 (inactive)
Oc1cc(O)c2cc(O)c(-c3cc(O)c(O)c(O)c3)[o+]c2c1 [Delphinidin (chloride)]	1.09 (inactive)
O=C(O)C1=CC(=C(c2ccc(O)c(C(=O)O)c2)c2ccc(O)c(C(=O)O)c2)C=CC1=O [Aurintricarboxylic acid]	0.68 (inactive)
CONC(=O)c1ccccc1Nc1cc(Nc2cc(C)nn2C(C)C)ncc1Cl	0.987 (inactive)
Cn1nnc2c(C(N)=O)ncn2c1=O [Temozolomide]	0.833 (inactive)
Nc1c(S(=O)(=O)c2ccccc2)c2nc3ccccc3nc2n1-c1ccc(F)cc1	1.04 (inactive)
CN[C@@H](C)C(=O)N[C@H]1CN(C(=O)CC(C)C)CC[C@H]2CC[C@@H](C(=O)NC(c3ccccc3)c3ccccc3)N2C1=O	0.738 (inactive)
